The panel holds about 83,000 compounds, 20% with a hit somewhere; the sample as a whole holds those more often.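 Results are percent growth after 48 hours of single-concentration exposure. 100 means growth as in untreated cells, lower positive values show inhibition; negative values down to -100 show cell death.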 Unmarked numbers belong to inactive results. Rule for the calls: active = growth percent below 10; inactive = the rest.
tested on: MDA-MB-468 breast; test: NCI-60 one-dose screen, 48 h (100 = growth as untreated, 0 = no growth, -100 = all killed); details: 10 µM unless noted

Row | SMILES | growth
1 | CCNC(=S)n1nc(SC)c(C(=O)OCC)c1N | 114%
2 | COc1ccc(-c2nnc(SCc3ccc(O)c4ncccc34)n2-c2ccccc2)cc1 | 10.3%
3 | O=C1N(C[P+](c2ccccc2)(c2ccccc2)c2ccccc2)CCCN1C[P+](c1ccccc1)(c1ccccc1)c1ccccc1 | 105%
4 | CC(=O)N1N=C(c2cccc(Nc3ccncc3)c2)CC1c1ccccc1 (centres undefined) | 79.8%

From PubChem BioAssay (NCI)
